High-throughput results: PubChem, Broad Institute
NOMO-1 viab: NOMO-1 AML cell viability reduction, primary screen, STK33 inhibitor project, CellTiter-Glo luminescence; inhibition, % (concentration not given with the values); NOMO-1 AML viability, 72 h; actives 7.5% (n = 37,000); in the data active = inhibition above about 80%
PD-1 reverse act: activators reversing PD-1 mediated T-cell inhibition, primary screen, luminescence, primary human CD4 T cells, PD-L1 beads; 29,000 tested, under 10 active; activation, % (no concentration beside the values); CellTiter-Glo 96 h; call rule not given here;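 also: 0% = median vehicle wells and 100% = positive control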
Shh pathway inh: Hedgehog pathway signaling inhibitors, primary screen, luminescence, Shh-LIGHT2 cells, Gli-luciferase; Shh-LIGHT2 Gli-luciferase reporter, 30 h; inhibition, % (no concentration beside the values); actives 2.1% (n = 22,000);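 active = mean inhibition across valid replicates above about 65%, limit read from the data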;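 also: pathway switched on by Shh-conditioned medium diluted 1 in 25 in low serum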
An asterisk follows results filed as active. In the library only some 7.7% were active in any assay of this set; here they are far more common.

`C[C@@H]1CN([C@@H](C)CO)C(=O)Cc2cc(NC(=O)Nc3ccc(C(F)(F)F)cc3)ccc2O[C@@H]1CN(C)C` gave NOMO-1 viab 48 and Shh pathway inh 1.
Screening C[C@@H]1CN([C@@H](C)CO)C(=O)c2cc(NC(=O)Cc3cn(C)c4ccccc34)ccc2O[C@H]1CN(C)Cc1ccc(C(F)(F)F)cc1 returned NOMO-1 viab 91*, PD-1 reverse act -1 and Shh pathway inh -2.
Screening CCOC(=O)c1ccc(NC(=O)Cn2c(=O)oc3ccccc32)cc1 returned NOMO-1 viab -5 and PD-1 reverse act 1.
For Cc1ccc2nc(-c3ccc(NC(=O)COc4ccc([N+](=O)[O-])cc4)cc3)sc2c1 the results were NOMO-1 viab 1.
`C[C@H](CO)N1C[C@H](C)[C@H](CN(C)Cc2ccncc2)Oc2ccc(NC(=O)NC3CCCCC3)cc2C1=O` gave NOMO-1 viab 105*, PD-1 reverse act 0 and Shh pathway inh -9.
O=C(CSc1nnnn1-c1ccccc1F)Nc1ccc(Br)cc1 was read as NOMO-1 viab 9 and PD-1 reverse act 0.
Screening O=C(CSCc1cccc2ccccc12)Nc1ccc(C(F)(F)F)cc1 returned NOMO-1 viab 31, PD-1 reverse act 0 and Shh pathway inh 20.
`CC1=C(C#N)C(c2cc(F)ccc2F)C(C(=O)OCc2ccccc2)=C(N)O1` (configuration not stated) gave NOMO-1 viab 74, PD-1 reverse act -1 and Shh pathway inh -45.
For C[C@@H]1CCCCO[C@@H](CN(C)Cc2ccc(C(F)(F)F)cc2)[C@@H](C)CN([C@H](C)CO)C(=O)c2cc(NC(=O)Nc3ccc(C(F)(F)F)cc3)ccc2O1 the results were NOMO-1 viab 107*, PD-1 reverse act 0 and Shh pathway inh 24.
Screening Cc1noc(C)c1NC(=O)Nc1ccc2c(c1)C(=O)N([C@@H](C)CO)C[C@H](C)[C@@H](CN(C)Cc1ccc(C(=O)Nc3ccccc3N)cc1)O2 returned NOMO-1 viab -10 and PD-1 reverse act 0.
For O=C1c2ccccc2S(=O)(=O)N1CC(O)Cn1c2ccc(Cl)cc2c2cc(Cl)ccc21 (configuration not stated) the results were NOMO-1 viab 2.
`C[C@@H]1CN([C@H](C)CO)C(=O)Cc2cc(NC(=O)Nc3ccc(C(F)(F)F)cc3)ccc2O[C@H]1CN(C)Cc1ccc2c(c1)OCO2` gave NOMO-1 viab -13.
`C=C1C2CC[C@@]3(C)[C@H](c4ccoc4)OC(=O)C[C@]13O[C@H]1CC(=O)C(C)(C)C(CC(=O)OC)[C@@]21C` (some centres not stated) gave NOMO-1 viab 14 and Shh pathway inh 12.
`CCCCCC[C@H](O)[C@@H]1C[C@@H](O)C2=C(O1)[C@@H](O)CCC2=O` gave NOMO-1 viab 3, PD-1 reverse act 5 and Shh pathway inh -27.
Screening CS(=O)(=O)N(CC(=O)Nc1ccc(F)c(F)c1)c1ccc(Cl)c(C(F)(F)F)c1 returned NOMO-1 viab 36 and PD-1 reverse act -4.
`COc1ccc(OC)c(-c2cc(C(=O)NCCc3ccccc3OC)c3ccccc3n2)c1` gave NOMO-1 viab 44 and PD-1 reverse act -4.
`Cc1ccc2c(=O)c(C(=O)c3ccccc3)coc2c1` gave NOMO-1 viab 130* and PD-1 reverse act 0.
`Cc1c(-c2ccccc2)[n+](=O)c(-c2ccc(Br)cc2)c(C)n1[O-]` gave NOMO-1 viab -6, PD-1 reverse act 0 and Shh pathway inh 67*.
For C[C@H](CO)N1C[C@H](C)[C@H](CN(C)Cc2ccc(C(=O)Nc3ccccc3N)cc2)Oc2c(NS(=O)(=O)c3ccc(F)cc3)cccc2C1=O the results were NOMO-1 viab 133* and PD-1 reverse act -1.
`C[C@@H]1CN([C@H](C)CO)C(=O)c2cc(NC(=O)Nc3ccc(C(F)(F)F)cc3)ccc2O[C@H]1CN(C)Cc1ccc(Cl)c(Cl)c1` gave NOMO-1 viab 123* and PD-1 reverse act -10.
CC(=O)N1c2ccccc2C(C)(c2ccccc2)CC1(C)C (configuration not stated) was read as NOMO-1 viab inconclusive, PD-1 reverse act -1 and Shh pathway inh -3.
For COC(=O)[C@@H]1OC(=O)C2OC23[C@@]1(C)CCC1[C@]2(C)C(C[C@@H](O)[C@]13C)C(C)(C)[C@H](OC(C)=O)C[C@@H]2OC(C)=O (some centres not stated) the results were NOMO-1 viab -18 and Shh pathway inh -10.
COC(=O)c1cc(OC)c(OC)cc1NC(=O)COc1cc(C)c(Br)c(C)c1 was read as NOMO-1 viab 24.
Screening COc1cc(C2c3cc(O[C@@H]4O[C@H](CO)[C@@H](O)[C@H](O)[C@H]4O)c(OC)cc3CC(CO)C2CO)ccc1O (some centres not stated) returned NOMO-1 viab 22, PD-1 reverse act 1 and Shh pathway inh -16.
Screening Cc1ccc(C(C)C)c(OCc2ccc(N)cc2)c1 returned NOMO-1 viab 11, PD-1 reverse act -1 and Shh pathway inh -22.
C[C@@H]1CN([C@@H](C)CO)C(=O)c2cc(NC(=O)C3CCCCC3)ccc2O[C@@H]1CN(C)Cc1ccc(C(=O)Nc2ccccc2N)cc1 was read as NOMO-1 viab 109* and PD-1 reverse act -2.
For C[C@@H]1CN([C@@H](C)CO)C(=O)Cc2cc(NC(=O)Nc3ccc(C(F)(F)F)cc3)ccc2O[C@@H]1CN(C)Cc1ccc2c(c1)OCO2 the results were NOMO-1 viab 122* and Shh pathway inh 14.
For O=C(CSc1nc2ccc([N+](=O)[O-])cc2s1)Nc1cc(Cl)cc(Cl)c1 the results were NOMO-1 viab 75.
O=c1[nH]nc(-c2ccccc2)c2ccccc12 was read as NOMO-1 viab 13, PD-1 reverse act -3 and Shh pathway inh 19.
Screening C=CCC1C(=O)N(S(=O)(=O)c2ccc(Cl)cc2)N=C1CCC (configuration not stated) returned NOMO-1 viab 110*, PD-1 reverse act -5 and Shh pathway inh inconclusive.
C[C@@H]1CN([C@@H](C)CO)C(=O)c2cc(NC(=O)Nc3ccc(C(F)(F)F)cc3)ccc2O[C@H]1CN(C)C(=O)Nc1ccc(F)cc1 was read as NOMO-1 viab 39 and Shh pathway inh 21.
For Cc1ccc2nc(NCCCO)[nH]c2c1 the results were NOMO-1 viab 26.
For COc1ccc(S(=O)(=O)n2cc(-c3ccc(C)cc3)c(N)n2)c(OC)c1 the results were NOMO-1 viab 25.
Screening CCC(=O)Nc1ccc(Cl)c(NC(=O)COc2cc(C)cc(C)c2)c1 returned NOMO-1 viab 1 and PD-1 reverse act -1.
For COc1ccc(NC(=O)Nc2ccc3c(c2)CC(=O)N([C@@H](C)CO)C[C@H](C)[C@H](CN(C)Cc2ccc(C(F)(F)F)cc2)O3)cc1 the results were NOMO-1 viab 35 and Shh pathway inh -21.
CC1(C)Cc2c(sc(NC(=O)C(c3ccccc3)c3ccccc3)c2C#N)CO1 was read as NOMO-1 viab 51, PD-1 reverse act 1 and Shh pathway inh 20.
Cc1noc(C)c1S(=O)(=O)Nc1ccc2c(c1)C(=O)N([C@@H](C)CO)C[C@@H](C)[C@@H](CN(C)Cc1ccc(Oc3ccccc3)cc1)O2 was read as NOMO-1 viab 102*, PD-1 reverse act -1 and Shh pathway inh 29.
For C[C@H](CO)N1C[C@H](C)[C@@H](CN(C)C(=O)NC2CCCCC2)Oc2c(NC(=O)Nc3ccc(C(F)(F)F)cc3)cccc2C1=O the results were NOMO-1 viab 85*, PD-1 reverse act -2 and Shh pathway inh -44.
